Calls of active or inactive are those of the source.
How the values were obtained:
[1] = tested on: Plasmodium falciparum Sir2 (PF13_0152, Sir2A); assay: Plasmodium falciparum Sir2A binding compounds – biochemical, small-molecule microarray, 635 nm fluorescence, primary screen (AID 1098); details: fluorescence 635 nm, higher = more signal;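 note: score merges spot fluorescence intensity with its signal-to-noise ratio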
[2] = probe aDKK1 binding to arrayed compounds – biochemical, biotinylated probe, 635/667 nm fluorescence, primary screen (AID 1099); details: small-molecule microarray, higher = more signal;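 note: score merges 667nm spot fluorescence with signal to noise across triplicate slides; reference of the scale not given here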
[3] = probe aCHRDL2 binding to arrayed compounds – biochemical, biotinylated probe, 635/667 nm fluorescence, primary screen (AID 1100); details: small-molecule microarray, higher = more signal
[4] = change in splice reporter luminescence, either direction, cell-based, HEK293, spliceosome inhibition project, primary screen (AID 1101); details: HEK293 splicing luciferase reporter, 24 h, higher = more signal, called active from +8 up or from −8 down;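 note: HEK293 cells carrying a splicing-competent luciferase reporter gene; test concentration not given here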
[5] = target: Fibroblast growth factor 10 (Homo sapiens) (UniProt O15520); assay: compounds binding fibroblast growth factor 10 – biochemical, small-molecule microarray, 635 nm fluorescence, primary screen (AID 1102); details: FGF10 binding, fluorescence 635 nm, higher = more signal
[6] = tested on: glycogen synthase kinase-3 (GSK3A per assay name; protocol says GSK3B); assay: compounds binding glycogen synthase kinase-3 – biochemical, small-molecule microarray, 635 nm fluorescence, GSK3A, primary screen (AID 1103); details: fluorescence 635 nm, higher = more signal; note: the record names both GSK3A and GSK3B
[7] = target: Epidermal growth factor receptor (Homo sapiens) (UniProt P00533); assay: compounds binding epidermal growth factor receptor – biochemical, small-molecule microarray, 635 nm fluorescence, primary screen (AID 1104); details: EGFR binding, higher = more signal;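 note: score merges 667 nm emission intensity with spot signal to noise over triplicate slides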
[8] = target: Follistatin-related protein 3 (Homo sapiens) (UniProt O95633); assay: compounds binding follistatin-related protein 3 – biochemical, small-molecule microarray, 635 nm fluorescence, primary screen (AID 1105); details: FSTL3 binding, higher = more signal;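 note: score merges emission near 667 nm and signal to noise per printed spot across three slides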
[9] = target: Dickkopf-related protein 1 (Homo sapiens) (UniProt O94907); assay: small molecules binding DKK1 protein – biochemical, small-molecule microarray, 635 nm fluorescence scan, primary screen (AID 1106); details: higher = more signal;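 note: score merges emission near 667 nm with signal to noise over three replicate slides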
[10] = tested on: Inhibin beta A chain (activin A); assay: small molecules binding activin A – biochemical, small-molecule microarray, 635 nm fluorescence scan, primary screen (AID 1107); details: INHBA, higher = more signal;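 note: mouse activin A protein probed at 4.33 µg/mL on printed slides; score merges bound-protein fluorescence near 667 nm with spot signal-to-noise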

Sequence of Fibroblast growth factor 10 (Homo sapiens) (O15520 whole entry, looked up): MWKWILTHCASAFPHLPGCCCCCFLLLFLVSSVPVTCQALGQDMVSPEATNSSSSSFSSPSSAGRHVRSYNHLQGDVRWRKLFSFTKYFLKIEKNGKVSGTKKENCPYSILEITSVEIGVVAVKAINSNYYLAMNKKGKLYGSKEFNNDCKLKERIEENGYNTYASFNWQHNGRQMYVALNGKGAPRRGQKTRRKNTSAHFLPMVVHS
Sequence of Dickkopf-related protein 1 (Homo sapiens) (O94907 whole entry, looked up): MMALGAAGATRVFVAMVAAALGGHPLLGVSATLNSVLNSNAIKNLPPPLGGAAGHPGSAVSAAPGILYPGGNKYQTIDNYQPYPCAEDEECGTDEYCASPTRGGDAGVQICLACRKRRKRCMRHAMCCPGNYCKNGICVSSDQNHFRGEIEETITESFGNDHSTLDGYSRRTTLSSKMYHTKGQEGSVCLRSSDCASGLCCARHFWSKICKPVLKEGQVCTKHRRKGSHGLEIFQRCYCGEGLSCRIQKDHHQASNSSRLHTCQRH
Sequence of Follistatin-related protein 3 (Homo sapiens) (O95633 whole entry, looked up): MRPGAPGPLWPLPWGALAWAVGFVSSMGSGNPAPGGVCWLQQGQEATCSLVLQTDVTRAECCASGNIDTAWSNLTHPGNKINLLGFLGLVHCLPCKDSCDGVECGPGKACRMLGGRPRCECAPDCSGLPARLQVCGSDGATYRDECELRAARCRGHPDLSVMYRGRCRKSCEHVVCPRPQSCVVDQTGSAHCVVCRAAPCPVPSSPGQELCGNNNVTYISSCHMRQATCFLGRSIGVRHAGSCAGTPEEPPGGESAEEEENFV
Sequence of Epidermal growth factor receptor (Homo sapiens) (P00533 whole entry, looked up): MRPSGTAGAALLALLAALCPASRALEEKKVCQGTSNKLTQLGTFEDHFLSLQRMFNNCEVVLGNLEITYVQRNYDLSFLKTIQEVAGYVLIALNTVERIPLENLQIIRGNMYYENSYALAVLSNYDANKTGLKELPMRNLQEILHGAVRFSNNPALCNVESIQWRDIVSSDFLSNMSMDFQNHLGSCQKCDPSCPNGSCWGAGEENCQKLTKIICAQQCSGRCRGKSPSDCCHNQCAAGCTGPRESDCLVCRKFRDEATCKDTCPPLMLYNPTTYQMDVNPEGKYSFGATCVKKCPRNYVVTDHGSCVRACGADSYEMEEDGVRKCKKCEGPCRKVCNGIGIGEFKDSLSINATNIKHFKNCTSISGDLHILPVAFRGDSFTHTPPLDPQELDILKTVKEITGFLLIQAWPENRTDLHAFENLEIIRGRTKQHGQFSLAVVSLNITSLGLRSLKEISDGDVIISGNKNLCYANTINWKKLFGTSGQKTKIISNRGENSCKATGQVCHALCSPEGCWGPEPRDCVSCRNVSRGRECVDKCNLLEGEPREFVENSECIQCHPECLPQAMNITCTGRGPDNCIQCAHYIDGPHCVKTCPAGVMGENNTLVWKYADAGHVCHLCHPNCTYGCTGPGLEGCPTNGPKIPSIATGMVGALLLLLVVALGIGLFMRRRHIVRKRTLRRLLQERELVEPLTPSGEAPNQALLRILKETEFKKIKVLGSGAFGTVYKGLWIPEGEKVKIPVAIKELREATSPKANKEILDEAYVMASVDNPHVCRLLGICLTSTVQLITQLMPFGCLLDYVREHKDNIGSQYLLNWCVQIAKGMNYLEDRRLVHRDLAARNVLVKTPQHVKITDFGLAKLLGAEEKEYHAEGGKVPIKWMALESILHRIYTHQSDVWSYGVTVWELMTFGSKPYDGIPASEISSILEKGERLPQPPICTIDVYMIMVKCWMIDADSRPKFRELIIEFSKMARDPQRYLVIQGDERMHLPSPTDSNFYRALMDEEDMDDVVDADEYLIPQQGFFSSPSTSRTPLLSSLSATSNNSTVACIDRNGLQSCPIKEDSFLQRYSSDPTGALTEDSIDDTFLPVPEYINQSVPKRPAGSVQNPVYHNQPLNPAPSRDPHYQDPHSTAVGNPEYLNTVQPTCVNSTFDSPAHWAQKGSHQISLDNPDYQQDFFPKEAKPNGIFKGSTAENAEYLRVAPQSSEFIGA

SMILES	composite z-score [1]	composite z-score [2]	composite z-score [3]	z-score [4]	composite z-score [5]	composite z-score [6]	composite z-score [7]	composite z-score [8]	composite z-score [9]	composite z-score [10]
CC[C@@H]1C=C(C(=O)O)[C@H](c2ccc(C)cc2)N1S(=O)(=O)c1ccc(C)cc1	0.66	0.0882	0.335	0.243 (inactive)	0.227	0.745	-0.0708	0.534	-0.357	0.236
COCCCNC(=O)[C@]1(Cc2ccccc2)N=C(c2ccc(OCCCO)cc2)O[C@@H]1c1ccccc1CN=[N+]=[N-]	1.24	1.2	1.29	-0.97 (inactive)	1.49	0.98	0.25	0.721	-0.0836	0.608
NCCCCCCNC(=O)[C@H]1C[C@H]2C(=O)N[C@@H](Cc3ccccc3)C(=O)N2[C@H]1c1cccc(OCCO)c1	0.809	0.682	0.713	-0.895 (inactive)	0.324	0.0638	0.13	0.362	-0.0608	0.101
CN1C(=O)C2C=CC(C(O)c3ccccc3)N(N3CCCCC3)C2C1=O (stereo not given)	1.75	0.159	0.846	0.651 (inactive)	1.26	0.83	-0.0247	0.494	0.0514	0.932
C[N+](C)(C)CCCC[C@@H]1NC(=O)[C@@H]2C[C@H](C(=O)NCCCCCCNC(=O)CS)[C@H](c3ccc(O)cc3)N2C1=O	1.09	-0.0559	0.492	0.00498 (inactive)	-0.387	-1.28	-0.502	-1.58	-0.141	-0.655
C=C(C)[C@@H]1CC=C(C(O)C2C=CC3C(=O)NC(=O)C3N2Nc2ccc(Cl)cc2Cl)CC1 (stereo not given in full)	0.576	0.802	1.3	0.172 (inactive)	0.276	0.289	0.433	1.06	0.414	1.66
C#CCN1[C@H](/C=C/C2CC2)[C@H](Cc2ccccc2)OC(=O)[C@@H]1Cc1ccccc1	1.16	-0.411	-0.507	0.23 (inactive)	0.294	0.109	0.323	0.326	0.428	0.849
COc1ccc(NN2C(C(O)c3ccc(N(C)C)cc3)C=CC3C(=O)N(C4CCCCC4)C(=O)C32)cc1 (stereo not given)	1.01	1.15	0.649	-0.438 (inactive)	0.635	1.3	0.322	0.659	-0.28	0.814
COC(=O)[C@@]1(Cc2ccc(OC)cc2)[C@H]2c3cc(C(=O)N4CCCC4)n(Cc4nc5ccccc5[nH]4)c3C[C@H]2CN1C(=O)c1ccccc1	1.36	1.48	1.34	-1.29 (inactive)	0.77	0.54	0.206	1.05	-0.49	1.28
CO[C@H]1O[C@H](CO)[C@@H](OC(=O)Nc2ccccc2-c2ccccc2)[C@H](OC(=O)Nc2ccccc2-c2ccccc2)[C@@H]1OC(=O)Nc1ccccc1-c1ccccc1	1.63	0.408	0.625	0.389 (inactive)	1.43	1.12	-0.168	1.03	0.208	0.0923
CCCCC(=C=CC[C@@H](O)c1ccc(CO)o1)CCO	0.175	-0.119	-0.479	0.37 (inactive)	0.788	0.621	-0.617	-0.0762	0.294	1.26
COC(=O)[C@@]1(Cc2ccc(OC)cc2)[C@H]2c3cc(C(=O)N4CCCC4)n(CCc4ccc(O)c(O)c4)c3C[C@H]2CN1C(=O)c1ccccc1	1.49	0.845	1.35	-0.73 (inactive)	0.0136	0.0777	-0.352	-0.269	-0.45	1.76
[N-]=[N+]=NCc1ccccc1[C@@H]1OC(c2ccc(OCCCO)cc2)=N[C@]1(CCS(=O)(=O)c1ccccc1)C(=O)N1CCOCC1	1.46	1.27	1.31	-1.56 (inactive)	1.04	1.12	0.117	1.07	-0.242	0.933
C#CCN1[C@@H](Cc2ccc(O)cc2)C(=O)O[C@H](Cc2ccccc2)[C@@H]1/C=C/C1CC1	-0.0032	-0.366	-0.337	1.99 (inactive)	0.172	-0.102	0.002	-0.149	0.0874	0.718
COc1ccc(-c2cc3c(c(Cc4ccccc4)n2)[Si](C(C)C)(C(C)C)OC3)cn1	0.409	0.0847	-0.386	-0.267 (inactive)	-0.156	-0.949	0.343	-0.139	0.085	0.256
COC(=O)[C@@]1(Cc2ccccc2)[C@H]2c3cc(C(=O)N4CCCC4)n(Cc4c(CO)[nH]cc(C)c4=O)c3C[C@H]2CN1C(=O)c1ccccc1	0.893	0.896	1.24	0.796 (inactive)	0.303	0.132	0.113	0.0713	-0.135	1.27

SMILES	composite z-score [1]	composite z-score [2]	composite z-score [3]	z-score [4]	composite z-score [5]	composite z-score [6]	composite z-score [7]	composite z-score [8]	composite z-score [9]	composite z-score [10]
CCCC=C(CCC)[C@@H](NS(=O)(=O)c1ccc(Cl)cc1)c1ccc(C(=O)OC)cc1	0.456	0.113	-0.461	0.184 (inactive)	0.401	0.836	0.228	-0.445	0.291	0.28
COC(=O)c1c(CC[C@@H](CO)NC(=O)N[C@H](Cc2ccccc2)Cn2cc(-c3ccccn3)nn2)oc(C(C)=O)c1C(=O)OC	1.48	-0.123	-0.379	1.01 (inactive)	0.384	0.17	-0.371	-0.15	-0.328	-0.285
COC(=O)[C@@]1(Cc2ccc(OC)cc2)[C@H]2c3cc(C(=O)N4CCCC4)n(CCSCCO)c3C[C@H]2CN1C(=O)c1ccccc1	0.45	0.852	1.21	-0.657 (inactive)	0.556	0.541	0.0009	-0.17	-0.984	0.435
[N-]=[N+]=Nc1ccccc1[C@H]1OC(c2ccc(OCCCO)cc2)=N[C@@]1(CCS(=O)(=O)c1ccccc1)C(=O)NCc1ccccc1	0.91	0.812	0.988	-0.431 (inactive)	1.18	1.32	0.258	1.14	0.584	1.05
COCCOC(=O)N1C(=O)[C@@]2(c3ccccc31)[C@H](C(N)=O)[C@H]1C(=O)O[C@H](c3ccccc3)[C@H](c3ccccc3)N1[C@@H]2c1ccc(O)cc1	0.784	-0.566	0.481	-0.726 (inactive)	0.0392	-0.0985	-0.458	0.292	-0.0601	0.0565
CO[C@H]1O[C@H](CO)[C@@H](OC(=O)Nc2ccccc2)[C@@H]2OC(=O)[C@@H](Cc3ccc4ccccc4c3)C/C=C/C[C@H](Cc3ccc4ccccc4c3)C(=O)O[C@@H]12	1.08	0.134	0.402	-0.916 (inactive)	1.08	0.899	0.204	0.531	-0.112	0.962
C=CCC(OC(C)=O)[C@@H]1[C@@H](N(Cc2ccc(-c3ccccc3)cc2)C(=O)Cc2ccc(F)cc2)c2cc(OCCCO)ccc2N1C(=O)c1ccc2ccccc2c1 (stereo not given in full)	-0.352	-0.0183	0.345	-0.519 (inactive)	0.0036	0.0557	0.0144	0.268	-0.4	1.18
CC(=O)Nc1cc(Br)ccc1C(=O)NCc1ccccc1	0.695	-0.0601	0.416	-0.508 (inactive)	-0.158	0.0021	-0.274	-0.187	-0.221	0.305
COc1ccccc1CN1C(=O)c2ccccc2[C@@]2(Cc3ccccc3N(CCCN(C)C)C2=O)[C@@H]1c1ccc(CO)cc1	0.269	-0.169	-0.649	-0.706 (inactive)	0.165	0.0081	0.237	0.76	1.05	1.19
CCCCN1CC=CC23O[C@@H]4C=CCOC(=O)[C@@H]4[C@H]2C(=O)N(CCCCCCO)[C@@H]3C1=O (stereo not given in full)	1.77	0.159	0.552	0.381 (inactive)	-0.988	-1	-1.5	-1.38	-1.28	0.65
C=CCN1C(=O)[C@]2(Cc3ccccc3)N=C(c3ccc(OCCCO)cc3)O[C@@H]2c2ccccc21	1.16	0.0729	0.795	-1.37 (inactive)	0.755	1.27	0.781	0.878	0.547	1.13
O=C1N(CCS(=O)(=O)c2ccccc2)c2ccccc2[C@@H]2OC(c3ccc(OCCCO)cc3)=N[C@]12Cc1ccccc1	1.49	0.0733	0.393	-0.917 (inactive)	0.379	1.28	0.542	1.29	0.432	0.995
CCCCN1CC=CC23O[C@@H]4/C=C\CCCOC(=O)C4[C@H]2C(=O)N(CCCCCO)[C@@H]3C1=O (stereo not given in full)	1.29	-0.37	-0.167	1.08 (inactive)	-0.552	-1.34	-1.13	-1.08	-0.443	0.653
O=C(CS)NCCCCCNC(=O)[C@H]1C[C@H]2C(=O)NCC(=O)N2[C@H]1c1ccc(O)cc1	0.394	-0.164	0.699	-1.35 (inactive)	-1.04	-1.32	-0.641	-0.749	-0.887	-0.583
CCOC(=O)C1=CCC(c2ccc(F)cc2)N(S(=O)(=O)c2ccc(C)cc2)C1 (stereo not given)	0.12	0.582	0.291	0.0136 (inactive)	-0.0564	0.265	0.192	0.249	0.127	1.01

From PubChem BioAssay
